HCMV antiviral – inhibitors of human cytomegalovirus; HFF cells, HCMV-luciferase reporter, 72 h; active compounds read low; activity change, negative = inhibition, % at 57.5 µM; hit rate 4.5% among 410,000; in the data active = activity change below about -60%; inconclusive = no clear call, values can overlap the other calls; inactive = above about -39%; also: % is scaled to controls: 0 for no effect and ±100 for the full control effect
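After 16 h attachment at 37C, HFF cells received test compound and HCMV-luciferase (1 PFU/cell); reporter luminescence read 72 h later, data normalized against buffer-only and known inhibitor Salinomycin.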
Pf growth 96h – inhibits malaria parasite growth, 96 h | P. falciparum luciferase reporter growth, 96 h | Potency, µM (titrated, usually from 28.7 µM), inactives show at the highest dose activity change, negative = inhibition, actives largely listed as inhibitors | hit rate 6.9% among 320,000; also: potency is read from the fitted curve at half-maximal effect; % is scaled to controls: 0 for no effect and ±100 for the full control effect
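Two-generation exposure (96 h) targets delayed-death phenotype. Reporter parasites carrying integrated firefly luciferase, in red cells at 2% hematocrit and 0.05% parasitemia final, kept at 37 C, 5% CO2; luminescence loss indicates inhibition.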
Sm TGR inh – inhibitors of Schistosoma mansoni thioredoxin glutathione reductase. Q962Y6. AID 485364. Potency, µM (doses to about 114 µM), inactives show at the top dose activity change, negative = inhibition, usual class: inhibitors. hit rate 3% among 360,000. purified TGR, DTNB reduction, TNB absorbance 405 nm; also: potency is read from the fitted curve at half-maximal effect; % is scaled to controls: 0 for no effect and ±100 for the full control effect; nearly all actives have a fitted effect of over 60% in size
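TGR 20 nM + NADPH 100 uM (dispensed conc.), cpd preinc 15 min RT; start with NADPH (500 uM addition) then DTNB (15 mM addition). Kinetic TNB absorbance, 405 nm filter. Four-parameter Hill fit across titration.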
HCV inhibitor – blocks hepatitis C virus. Potency, µM (series often up to 41.8 µM), inactives show top-dose activity change, negative = inhibition, most hits filed as inhibitors. Huh7.5.1 HCVcc-Cre infection, luciferase reporter, 44 h. hit rate 3.4% among 340,000. AID 651820; also: potency is read from the fitted curve at half-maximal effect; % is scaled to controls: 0 for no effect and ±100 for the full control effect
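Reporter virus HCVcc-Cre (~0.5 moi) infects cells exposed to compound; seeding density 1,000 cells/well with 4 h settling beforehand. Luminescence, 15 sec read, taken 44 h post-infection following a 15 min RT substrate incubation.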
Pf growth 48h – inhibits P. falciparum growth in the first generation, 48 h; P. falciparum luciferase growth in erythrocytes, 48 h; hit rate 5.9% among 310,000; Potency, µM (series often up to 28.7 µM), inactives show at the highest dose activity change, negative = inhibition, most hits filed as inhibitors; also: potency is read from the fitted curve at half-maximal effect; % is scaled to controls: 0 for no effect and ±100 for the full control effect
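Luminescence readout; reporter = integrated firefly luciferase in P. falciparum. RBC culture at 2% hematocrit, 0.1% parasitemia final, 37 C/5% CO2; decreased signal taken as growth inhibition.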
SARS PLpro yeast – inhibitors of SARS-CoV papain-like protease in yeast; S. cerevisiae expressing SARS-CoV PLpro, growth rescue; Potency, µM (series often up to 32.9 µM), for the others: at the highest dose activity, positive = growth rescue, usual class: activators; hit rate 0.19% among 330,000; calls by dose curve; also: potency is read from the fitted curve at half-maximal effect; 0% is about no effect; nearly all actives have a fitted effect of over 55% in size
Active calls of the source: *; u = inconclusive; x = not tested or not shown; [ ] = dose if it differs, or a comment. This is a sample that favours compounds with a hit; in the whole collection about 15% have one here. Unless noted, calls follow the shape of the dose curve; as a rule, active = well fitted curve in the direction sought with a large enough effect; inconclusive = small, poorly fitted or top-dose-only effect, or another doubt; inactive = no such curve, though single readings can be large; an effect the other way counts as inactive or inconclusive.

SMILES	HCMV antiviral	Pf growth 96h	Sm TGR inh	HCV inhibitor	Pf growth 48h	SARS PLpro yeast
CCOc1cc(NC(=O)C2CC2)c(OCC)cc1NC(=O)c1ccccn1	-26	x	-19%	6%	15µM*	2%
O=C(Nc1c(C(=O)O)oc2ccccc12)c1ccc(C(F)(F)F)cc1	7	x	3%	x	x	x
CCO[C@@H]1OC(C(=O)NCc2ccccc2)=C[C@H](c2ccc3c(c2)OCO3)[C@H]1CCCO	-9	-10%	-1%	14%	-23%	0%
COc1ccc(CCNC(=O)C2CCN(S(=O)(=O)c3cccc4nonc34)CC2)cc1OC	-15	8.3µM*	0%	-16%	-12%	-3%
CC(=O)N1CCOc2ccc(S(=O)(=O)N3CCC(C(=O)Nc4ccc(C)cc4C)CC3)cc21	-34	58%	-3%	-7%	u	1%
COC(=O)[C@H]1CC(=O)N[C@@H]1c1ccc(OC(C)C)c(OC)c1	-3	x	x	x	x	x
Cc1cccc(CN2CCN(C(=O)Cc3ccccc3)CC2)c1	25	u	-20%	2%	u	-6%
CN(C)C(=O)c1ccc(NC(=O)c2cccc(-n3cnnn3)c2)cc1	5	x	x	x	x	x
COc1ccccc1NC(=O)Nc1nc(CC(=O)NCc2c(F)cccc2F)cs1	-1	-19%	-1%	u	u	-1%
CCCN1C(C(=O)c2ccccc2)=C(OC(=O)COc2ccc(C)cc2)c2ccccc2S1(=O)=O	-91*	x	10µM*	x	x	x
O=C(c1ccc(CS(=O)c2ccccc2Cl)o1)N1CCN(c2cccc(Cl)c2)CC1 (centres undefined)	-93*	x	5%	x	x	x
COCCN(C(=O)Cc1cccs1)C(C(=O)NCc1ccc(OC)cc1)c1ccc(C)cc1 (centres undefined)	-34	5.9µM*	-2%	u	8.3µM*	2%
O=C(Nc1ccc2c(c1)OCO2)[C@@H]1[C@@H]2C(=O)N(C3CCCCC3)C(=O)[C@@H]2C2c3ccccc3C=CN21 (some centres undefined)	37	-11%	-16%	11%	u	1%
Cc1cccc(CSc2ncc(Cl)c(C(=O)Nc3nnc(C)s3)n2)c1	-10	x	-12%	x	x	x
CC(C)SCCCOc1ccc(C(C)(C)C)cc1	-86*	1%	-5%	5%	x	-3%
COc1ccc(OC)c(Nc2nc(-c3ccccc3O)nc3ccccc23)c1	-26	u	x	u	-3%	0%
COC(=O)CN1C(=S)N(c2ccc(OC)cc2)C(=O)/C1=C/c1ccc(OC)cc1	-15	-1%	20%[57.1 µM]	-7%	12µM*	-1%
COc1ccccc1N(CC(=O)N1CCCC1)S(=O)(=O)c1cc([N+](=O)[O-])ccc1Cl	-10	x	x	8%	x	3%
Nc1ccc(Nc2ccccc2)c(Cl)c1	-1	x	11µM*	14%	74%	-12%
C/C(=C\c1csc(C)n1)[C@@H]1C[C@@H]2O[C@]2(C)CCC[C@H](C)[C@H](O)[C@@H](C)C(=O)C(C)(C)[C@@H](O)CC(=O)O1	x	u	x	x	0.0013µM*	x
Cc1ccccc1NC1=C(Cl)C(=O)OC1NC(=O)c1ccccc1 (centres undefined)	-82*	40%	-18%	-1%	x	4%
COc1ccc(Br)cc1Cn1nnc(C(=O)Nc2ccc(C)cc2C)c1N	-74*	x	0%	x	x	x
O=C(O)CSc1nnc(-c2ccncc2)n1Cc1ccccc1	79	12%	-3%	11%	x	-1%
CCOc1ncccc1C(=O)N(CC)CC(=O)NCc1ccc(Cl)cc1	u	-7%	7%	-30%	18%	-2%
COc1ccccc1NS(=O)(=O)c1cccc(NC(=O)c2sc3ccccc3c2Cl)c1	-68*	-20%	-2%	u	12µM*	1%
SMILES	HCMV antiviral	Pf growth 96h	Sm TGR inh	HCV inhibitor	Pf growth 48h	SARS PLpro yeast
COc1ccccc1NC(=O)CSc1nnnn1-c1ccc(C(=O)O)cc1	-22	12µM*	28%	27%	38%	-2%
Cc1cc(OCCn2ccnc2)cc(C)c1Cl	1	4%	-5%	-5%	u	-5%
CC(=O)N1c2ccc(S(=O)(=O)N3CCCCCC3)cc2CC1C(=O)NCc1ccccc1F (centres undefined)	-12	x	-1%	x	x	x
CC(C)CC[n+]1ccccc1/C=C/c1ccc(N(C)C)cc1	-102*	-10%	0%	5µM*	0.93µM*	-2%
COc1ccc(Cl)cc1NC(=O)CCc1c(C)nc2c(c1C)c(=O)n(C)c(=O)n2C	-7	x	4%	x	x	x
CCc1nc2ccc(C(=O)NCc3ccc(N(C)C)cc3)cc2nc1CC	-5	x	0%	x	x	x
CCCN1CCc2c(sc3nc(SCC)n(-c4ccccc4)c(=O)c23)C1	x	0.26µM*	-28%	-24%	1.3µM*	0%
COc1ccccc1NS(=O)(=O)c1ccc(Cl)c(NC(=O)c2sc3cc(Cl)ccc3c2Cl)c1	-24	-7%	-3%	-17%	-29%	0%
CCOC(=O)N1CCN(C(=O)CSc2ccc(C(=O)OC)cc2[N+](=O)[O-])CC1	9	4.7µM*	2%	-9%	-19%	-1%
CCCCn1c(N)c(N(CC(C)C)C(=O)CSCc2ccc(Cl)c(Cl)c2)c(=O)[nH]c1=O	-12	u	-3%	u	12µM*	2%
CCOc1ccccc1NC(=O)NCc1ccccc1F	-35	1%	12%	11µM*	0%	1%
Cc1ccc(C(=O)N2CCN(Cc3ccccc3)CC2)o1	37	u	-14%	21%	u	-1%
COc1cc(/C=N\NC(=O)CC(=O)NCCc2ccccc2)ccc1O	-35	10µM*	5%	u	-1%	0%
O=c1[nH]c(=O)n(Cc2ccco2)c(O)c1C=NCc1cccs1	7	x	u	x	-21%	x
CC(C)c1ccc(NC(=O)Nc2nc(C(N)C3CCCCC3)cs2)cc1 (centres undefined)	-101*	x	x	x	x	x
COc1ccc(NC(=O)CSc2nnc(-c3ccccc3Cl)n2Cc2ccco2)c(OC)c1	39	x	35µM*	-21%	u	17%
CC1CCC(NC(=O)c2ccc3c(c2)N(Cc2ccccc2)C(=O)c2ccccc2S3(=O)=O)CC1 (centres undefined)	u	x	-13%	x	x	x
